# Compound activity as filed in PubChem.
# D2 PAM-1: Beta-Arrestin HTS for Positive Allosteric Modulators of the Human D2 Dopamine Receptor: Potentiators | D(2) dopamine receptor (Homo sapiens), P14416 | DiscoveRx D2 beta-arrestin cells, luminescence, 90 min; 100% = 57 uM dopamine signal | potentiation, % (test concentration not listed) | 0.23% of 360,000 active | AID 624464, 2012; in the data active means potentiation above about 50%; inconclusive means mostly about 30% to 49%
# Target sequence (P14416 whole entry, looked up): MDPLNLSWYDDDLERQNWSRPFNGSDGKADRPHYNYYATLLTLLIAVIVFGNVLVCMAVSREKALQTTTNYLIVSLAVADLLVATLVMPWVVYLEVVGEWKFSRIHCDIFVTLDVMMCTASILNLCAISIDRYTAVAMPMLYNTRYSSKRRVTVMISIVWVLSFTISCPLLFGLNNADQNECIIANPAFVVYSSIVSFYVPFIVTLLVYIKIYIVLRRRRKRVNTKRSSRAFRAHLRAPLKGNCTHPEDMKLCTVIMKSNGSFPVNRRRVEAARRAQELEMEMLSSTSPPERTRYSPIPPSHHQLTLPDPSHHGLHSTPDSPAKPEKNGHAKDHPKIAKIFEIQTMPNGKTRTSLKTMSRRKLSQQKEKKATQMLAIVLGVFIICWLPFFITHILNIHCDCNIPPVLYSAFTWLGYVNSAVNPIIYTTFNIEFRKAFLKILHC
#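 PathHunter beta-arrestin assay in DiscoveRx D2 cells. Compounds were added with an EC20 of dopamine (50 nM final) for 90 min at 37 deg C. Luminescence was read 1 h after detection reagent, with 57 uM dopamine as the EC100 control.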
# D2 ag-1: Beta-Arrestin HTS for Positive Allosteric Modulators of the Human D2 Dopamine Receptor: Agonists. activation, % (concentration not given with the values). DiscoveRx PathHunter D2 beta-arrestin, luminescence, 90 min; 100% = 57 uM dopamine signal. D(2) dopamine receptor (Homo sapiens), P14416. 0.084% of 360,000 active; in the data active means activation above about 40%; inconclusive means between about 15% and that limit
#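 DiscoveRx PathHunter D2 beta-arrestin cells (2,100/well) attached overnight, then compound-stimulated 90 min at 37 C in HBSS/10 mM HEPES/0.1% Tween-20 buffer; beta-galactosidase complementation read by luminescence after 1 h at ambient temperature. Dopamine 57 uM final (EC100) as control.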
# D2 ag-2: HTS Assay for Allosteric Agonists of the Human D2 Dopamine Receptor: Primary Screen for Agonists | D(2) dopamine receptor (Homo sapiens), P14416 | HEK293 T-REx D2 cells, calcium flux agonist mode | 0.53% of 340,000 active | activation, % at 2 µM | AID 485358, 2010;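 active means activation over 3 SD above normal in the single-dose calcium agonist read, cut at about 30% in these data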
#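 Agonism scored from kinetic calcium signal (1 read/sec, 180 s) following compound pin transfer, after a 10 s baseline. Cells: HEK293 Trex line expressing inducible D2 receptor coupled to calcium, dye-loaded after overnight culture at 30 C.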
# D2 PAM-2: HTS Assay for Positive Allosteric Modulators of the Human D2 Dopamine Receptor: Primary Screen for Potentiators; HEK293 T-REx D2, calcium flux, EC20 dopamine potentiation; potentiation, % at 10 µM; 0.34% of 340,000 active;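 active means potentiation over 3 SD above the plate norm, cut at about 30% in these data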
#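 Calcium flux readout, no-wash dye, 1 read/s. Inducible HEK293 Trex D2 line, overnight 30 C. Compound alone 180 s (agonist flags), then EC20 dopamine, another 180 s to score potentiation.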
# D2 antag: HTS Assay for Allosteric Antagonists of the Human D2 Dopamine Receptor: Primary Screen for Antagonists; AID 485344, 2010; inhibition, % at 10 µM; 2% of 340,000 active; HEK293 TREx D2 cells, calcium flux, dopamine EC80; D(2) dopamine receptor (Homo sapiens), P14416; in the data active means inhibition above about 30%; inactive means below that, where a call was filed
#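 Tetracycline-induced HEK293 TREx cells expressing D2 receptor forced-coupled to calcium signalling, loaded with no-wash calcium dye. Compounds added and calcium flux read 180 s, then dopamine added at EC80 and read a further 180 s.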
# A number is an active result; - = inactive; ? = inconclusive; . = no result given. A selection: hits, their analogues and other compounds. The true share with any hit is near 2.4%.
SMILES,D2 PAM-1,D2 ag-1,D2 ag-2,D2 PAM-2,D2 antag
CCN(C(=O)COc1ccc(N(C)S(=O)(=O)c2ccc(NC(C)=O)cc2)cc1)C1CCCCC1,-,-,.,.,.
CCN1CCN(c2nc(-c3ccccc3)c3ccccc3n2)CC1,-,-,-,-,59
FC(F)(F)c1ccc(N2CCN(Cc3ccc4c(c3)OCO4)CC2)nc1,-,-,-,-,-
CCN(C(=O)c1ccc2c(c1)OCO2)C1CCS(=O)(=O)C1 (stereo not given),-,-,-,-,38.5
COc1cc(NC(=O)Cc2c(C(=O)O)c(C)cn2C)cc(OC)c1,.,.,-,-,.
O=C(CC1SC(N2CCOCC2)=NC1=O)Nc1ccccc1Cl (stereo not given),-,-,-,-,39.7
O=C(C1=C[C@@H](c2coc3ccccc3c2=O)C[C@@H](OCCCCO)O1)N1CCOCC1,-,-,-,-,62
CCOC(=O)C1CCN(C/C=C/c2ccccc2)CC1,-,-,-,-,-
O=C(NC1CCCC1)C(c1ccncc1)N(Cc1cccs1)C(=O)c1csnn1 (stereo not given),-,-,-,-,36
Cc1cc(OCC(=O)Nc2ccc(Br)cc2)cc2c1C(=O)CC(C)(C)O2,-,-,-,-,41
Cc1ccc(NC(=O)CN2C(=O)c3ccccc3C2=O)nc1,-,-,-,-,-
CCCCOc1ccc(C2/C(=C(/O)c3ccc4c(c3)CC(C)O4)C(=O)C(=O)N2CCCN2CCOCC2)cc1OC (stereo not given),-,-,-,-,-
CCN1CCN(c2nc(Nc3ccccc3)nc(N)c2[N+](=O)[O-])CC1,-,-,-,-,84.2
O=S(=O)(NCCc1cn2ccsc2n1)c1ccc(Cl)cc1,.,.,-,-,.
COc1cc(OC)cc(C(=O)N2CCN(C(=O)COc3ccccc3)CC2)c1,.,.,.,-,.
CCOc1cccc(/C(O)=C2/C(=O)C(=O)N(Cc3cccnc3)C2c2ccco2)c1 (stereo not given),-,-,-,-,-
O=C(N/N=C/c1cc(Cl)ccc1O)c1ccc(Br)cc1,-,-,-,-,34.1
OCc1nc2ccccc2n1CC(O)Cn1ccc2ccccc21 (stereo not given),-,-,-,32,-
O=[N+]([O-])c1ccc(Cl)c(S(=O)(=O)Nc2ccc(-c3ccc(N4CCOCC4)nn3)cc2)c1,-,-,-,-,-
COC(=O)c1cc(NC(=O)CC2SCCNC2=O)cc(C(=O)OC)c1 (stereo not given),-,-,-,-,34.9
CCCCOc1ccc(Cc2c(COCC)[nH]c(=S)[nH]c2=O)cc1,-,-,-,-,35.5
Cc1ccc2c(c1)-c1[nH]c(=S)ncc1CS2,60.4,-,-,-,-
COc1ccc(C(=O)Nc2cc(C(F)(F)F)ccc2-n2cnc3ccccc32)cc1,-,-,-,-,-
O=Cc1cccn1-c1nccc(-c2ccco2)n1,-,-,-,-,-
COc1cc(NS(=O)(=O)c2ccc(C)cc2)c2ncccc2c1,-,-,-,53.7,-
SMILES,D2 PAM-1,D2 ag-1,D2 ag-2,D2 PAM-2,D2 antag
O=C(C1CCCCC1)N(Cc1ccccc1)c1ccccn1,-,-,-,-,-
CC12CCC(=O)N1C(C(=O)N1CCN(c3ccccc3)CC1)CS2 (stereo not given),-,-,-,-,-
Cc1cc(NC(=O)CSc2nc(C3CCCCC3)nc3ccccc23)no1,-,-,-,-,-
COc1cc(/C=C2\SC(=Nc3ccc(Cl)c(C(=O)O)c3)NC2=O)c(Br)c(Br)c1O,-,-,87,-,37
C/C(=C\C(=O)c1ccncc1)Nc1ccccc1O,50.1,-,.,.,.
CC(C)(Oc1ccc(Cl)cc1)C(=O)N1CCN(c2ccccn2)CC1,-,-,-,-,43.0
COc1cccc(N2CCN(Cc3ccsc3)CC2)c1,-,-,-,-,48
CCc1ccc(Cn2c(CNS(=O)(=O)c3ccc(C)c(C)c3)nc3cccnc32)cc1,.,.,-,-,.
COc1ccc(NC(=O)c2cccc3c2C(=O)c2ccc(-c4cnc(OC)nc4)cc2S3(=O)=O)cc1,-,-,-,-,-
O=C(c1cc2ccccc2o1)N1CCN(C/C=C/c2ccccc2)CC1,-,-,-,-,77
O=C(NC1=C(Nc2ccc(F)cc2)C(=O)c2ccccc2C1=O)c1ccc(Cl)cc1,70,-,-,-,-
COC(=O)c1ccc2c(=O)n(CCCCCC(=O)NCc3ccc(Cl)cc3)c(=O)[nH]c2c1,.,.,-,.,.
Cc1ccc(CNC(=O)c2cc(C3CC3)nc3c2cnn3C(C)C)cc1,-,-,-,-,39
Cc1nnc(SCc2cc(=O)oc3cc(O)ccc23)n1Cc1ccccc1,-,-,-,-,30.3
COc1cccc(/C=C/C(=O)Nc2ccc3nc4n(c(=O)c3c2)CCCC4)c1OC,-,-,-,34.9,-
O=C(C(=O)c1cccnc1)c1cccnc1,-,-,.,-,.
Cc1cccc(N=C(N2CCOCC2)P(=O)(N2CCOCC2)N2CCOCC2)c1,-,-,-,64.9,-
C=CCOc1ccc(C=Nc2ccc(OC)cc2)c(O)c1,-,-,-,48,-
COc1ccccc1-c1cc(C(=O)NCc2cccs2)no1,-,-,-,-,76
O=C(CN1C(=O)COc2ccc(S(=O)(=O)N3CCOCC3)cc21)N1CCN(c2ccc(Cl)cc2)CC1,.,.,-,-,.
Cc1ccccc1C(=O)NNC(=O)c1ccoc1C,-,-,.,.,.
Cc1ccc(-c2nn(-c3ccccc3)cc2CNCc2ccccc2)cc1,-,-,-,-,51.0
COc1ccc(C2=NOC(c3nnc(-c4ccccc4)o3)C2)cc1 (stereo not given),-,-,.,.,.
Cc1c(Cl)c(C(F)(F)F)nn1CC(=O)NCc1ccco1,-,-,-,.,39.9
NC(=O)NC(=O)CN1C(=O)NC2(CCOc3ccccc32)C1=O (stereo not given),-,-,-,-,-
SMILES,D2 PAM-1,D2 ag-1,D2 ag-2,D2 PAM-2,D2 antag
CC1CCN(Cc2c(C#N)c3ccccc3n2C)CC1,-,-,-,-,74.4
Cc1ccc(N(C)S(=O)(=O)c2cccc(C(=O)N(C)Cc3cnn(-c4ccccc4)c3)c2)cc1,-,-,.,.,.
O=C(CSc1nnc2c(n1)[nH]c1ccccc12)Nc1nncs1,-,-,-,-,-
O=C(CSc1nnc(-c2ccccc2)n1-c1ccc(Cl)cc1)N/N=C/c1ccccc1C(=O)O,-,-,-,-,-
CS(=O)(=O)N(Cc1ccc(Cl)cc1)c1ccc(C(=O)NCC2CCCO2)cc1 (stereo not given),-,-,-,-,-
CC(=O)Nc1nc(N)n(-c2ccccc2)n1,-,-,-,-,-
